This is an account of results in PubChem BioAssay (EPA / NIEHS).

For orientation: AC50 means the midpoint of the concentration-response curve, whichever way the signal moves.

Active and inactive are the calls of the source. How the source made its calls: active means hit-call score of the fitted dose curve at least 0.9, where 1 is the maximum; inactive means score below 0.9.

Read-out in the test: Interleukin-8 (IL8), CXCL8 (gene 3576)
The test can be described thus: BSK_hDFCGF_IL8: BioMAP Diversity Plus: hDFCGF Assay for Interleukin-8 (IL8) Biomarker Activity (AID 2283058). To be noted: primary human foreskin fibroblasts; actives raise or lower the signal. The protocol:
BSK_hDFCGF is a cell-based, multiplexed-readout assay that uses foreskin fibroblast, a human skin primary cell, with measurements taken at 24 hours after chemical dosing in a 96-well plate.BSK_hDFCGF_IL8 is an assay component measured in the BSK_hDFCGF assay. It measures IL-8 antibody related to regulation of gene expression using ELISA technology.Data from the assay component BSK_hDFCGF_IL8 was analyzed into 1 assay endpoint. This assay endpoint, BSK_hDFCGF_IL8, was analyzed with bidirectional fitting relative to DMSO as the negative control and baseline of activity. Using a type of binding reporter, gain or loss-of-signal activity can be used to understand changes in the signaling as they relate to the gene CXCL8. Furthermore, this assay endpoint can be referred to as a primary readout, because this assay has produced multiple assay endpoints where this one serves a signaling function. To generalize the intended target to other relatable targets, this assay endpoint is annotated to the cytokine intended target family, where the subfamily is interleukins.
The levels of cell surface (or secreted, indicated by the prefix "s") biomarker endpoints were measured by ELISA. Overt cytotoxicity to cells in confluent adherent cultures (all systems other than the BT system) was assessed by measuring total protein levels using sulforhodamine B (SRB) staining in parallel cultures at the time of biomarker measurements, indicated as SRB endpoints. For proliferation assays for adherent cell types, individual cell types are cultured at sub-confluence and relative cell numbers quantified by SRB staining at time points optimized for each system (48 h: 3C and CASM3C systems; 72 h: BT and HDF3CGF systems; 96 h: SAg system). SRB was performed by staining cells with 0.1% SRB after fixation with 10% TCA and reading wells at 560 nm.Viability and proliferation of PBMC (T cells) was quantified by Alamar Blue reduction for the SAg and BT systems. For PBMC viability (referred to as PBMC Cytotoxicity within the assay endpoint names), cells were plated (75,000/well in a 96-well plate) and then chemical samples added for 1 h before addition of activators, SEB and TSST-1 (20 ng/mL final concentration each). Cells were incubated for 90 h. Then, Alamar Blue (20 uL/well) (Invitrogen, Cat DAL1100) was added for 6 h, and the plates were read with a fluorescence microplate reader at 546/580 nm (excitation/emission). For PBMC proliferation, cells were plated and activated as above but incubated for only 16 h prior to addition of Alamar Blue. Plates were read after 6 h.
As to `COc1cc(C(=O)NC2CCN(C)CC2)ccc1Nc1ncc2c(n1)N(C1CCCC1)CC(F)(F)C(=O)N2C`, the AC50 was 23.8 µM (active).

Consider `Cc1cn([C@H]2C[C@H](N=[N+]=[N-])[C@@H](CO)O2)c(=O)[nH]c1=O`, for which the result was inactive.

On to `CCCCCCCCOC(=O)c1cc(O)c(O)c(O)c1`, for which the AC50 was 33.2 µM (active).

Take `CCCCOC(=O)c1ccc(O)cc1`: the outcome was inactive.

Regarding `CCCOC(=O)c1cc(O)c(O)c(O)c1`, the outcome was inactive.

Regarding `Cc1oc2c(NC(=O)c3c(Cl)cccc3Cl)cccc2c1C(C)(C)O`, the outcome was inactive.

On to `Cc1ccc2oc(CN(Cc3ccccc3)C(=O)Nc3c(F)cc(F)cc3F)c(-c3ccc(Cl)cc3)c2c1`, for which the result was inactive.

Take `CO[C@H]1/C=C/O[C@@]2(C)Oc3c(C)c(O)c4c(O)c(c(/C=N/N5CCN(C)CC5)c(O)c4c3C2=O)NC(=O)/C(C)=C\C=C\[C@H](C)[C@H](O)[C@@H](C)[C@@H](O)[C@@H](C)[C@H](OC(C)=O)[C@@H]1C`: the outcome was inactive.

With `O=c1c(-c2ccc(O)cc2)coc2cc(O)cc(O)c12`, the outcome was inactive.

Consider `CCCCCCCCCC(=O)O`, for which the outcome was inactive.

In the case of `CN(C)c1ccc(C(=C2C=CC(=[N+](C)C)C=C2)c2ccc(N(C)C)cc2)cc1`, the AC50 is 6.66 µM (active).

For `O=C(OCCCCCCOC(=O)c1ccccc1)c1ccccc1`, the result was inactive.

As for `CC(C)(O)c1ccc(CNC(=O)c2cccnc2Oc2ccc3nonc3c2)cc1`, the result was inactive.

As for `CN(C)C(=O)C1(N2CCCCC2)CCN(CC[C@@]2(c3ccc(Cl)c(Cl)c3)CN(C(=O)c3ccccc3)CCO2)CC1`, the AC50 was 33.7 µM (active).

Turning to `Oc1ccc2ccccc2c1`, the outcome was inactive.

As for `CC(C)(C)c1csc(-c2cc3cc(OCc4ccccc4CC(=O)O)ccc3o2)n1`, the AC50 was 18.4 µM (active).

Regarding `CCCCOC(=O)CC(CC(=O)OCCCC)(OC(C)=O)C(=O)OCCCC`, the result was inactive.

With `O=C1CCC(C2CCCCC2)CC1`, the AC50 is 32.5 µM (active).

On to `c1ccc(C[n+]2cccc3ccccc32)cc1`, for which the result was inactive.

In the case of `CN1C(=O)N(c2ccccc2Br)Cc2cnc(Nc3ccc4c(c3)OCC(CO)O4)nc21` (stereo not given), the AC50 is 16.1 µM (active).

With `CC1(C)NC(=O)N(c2ccc([N+](=O)[O-])c(C(F)(F)F)c2)C1=O`, the outcome was inactive.

On to `CC(O)CC(C)(C)O` (stereo not given), for which the result was inactive.

Regarding `CCN(Cc1cccnc1)C(=O)c1cccc(Cl)c1[C@]1(C)C(=O)N(Cc2ccc(OC)cc2OC)c2ccc(Cl)cc21`, the result was inactive.

For `CCN(Cc1cccc(S(=O)(=O)O)c1)c1ccc(C(=C2C=CC(=[N+](CC)Cc3cccc(S(=O)(=O)O)c3)C=C2)c2ccccc2S(=O)(=O)[O-])cc1`, the outcome was inactive.

For `c1ccc2ccccc2c1`, the outcome was inactive.

Regarding `O=C1c2ccccc2C(=O)N1CCc1noc(-c2ccc(CN3CCCCCC3)s2)n1`, the outcome was inactive.

For the compound `Cc1cc2c(cc1C(F)(F)F)N(C(=O)Nc1ccc(Oc3cccnc3C)nc1)CC2`, the outcome was inactive.

Take `CC[C@H](NC(=O)c1cc(F)ccc1NS(=O)(=O)c1cccc2cccnc12)c1ccccc1`: the outcome was inactive.

Turning to `Cc1cc(F)ccc1-c1cc(N2CC[C@@H](O)[C@H]2CO)ncc1N(C)C(=O)C(C)(C)c1cc(C(F)(F)F)cc(C(F)(F)F)c1`, the AC50 is 18.4 µM (active).

Consider `Cc1cccc2ccccc12`, for which the result was inactive.

`CCCC(=O)OCCC(C)C`: the outcome was inactive.

Regarding `O=C=NCCCCCCN=C=O`, the result was inactive.

Regarding `OCCO`, the result was inactive.

In the case of `CCOC(=O)O[C@H](C)OC(=O)c1ccc2c(c1)cc(C(=O)NC1CCN(C(C)C)CC1)n2Cc1cc(-c2ccc(Cl)s2)on1`, the AC50 is 6.12 µM (active).

In the case of `CC(C)(C)c1cc(/C=C2\SC(N)=NC2=O)cc(C(C)(C)C)c1O`, the AC50 was 20 µM (active).

Consider `CCCCCc1ccc(N)cc1`, for which the outcome was inactive.

For `O=C(O)c1ccccc1-n1cc(C(=O)O)c(=O)c2cc(Nc3c(F)cc(F)cc3Cl)c(Cl)cc21`, the outcome was inactive.

Turning to `CC1=CC(=O)/C(=C(/C)O)C(=O)O1`, the result was inactive.

For the compound `COCC(C)OCC(C)OCC(C)O` (stereo not given), the outcome was inactive.

`O=C(O)c1ccccc1C(=O)OCc1ccccc1`: the result was inactive.
